Results as given in PubChem BioAssay AID686979 (National Center for Advancing Translational Sciences (NCATS), 2013).
In all, about 420,000 compounds went through this assay and about 50,000 (12%) were called active. Roughly 26% stayed inconclusive and do not appear here. The full list was thinned out, with actives kept by preference. A number with no mark means an inactive call. Calls come from the whole dose curve; as a rule, active = well fitted inhibition curve with a large enough effect; inconclusive = small, poorly fitted or top-dose-only effect; inactive = flat fitted curve, though single readings scatter.

Assay: qHTS for Inhibitors of human tyrosyl-DNA phosphodiesterase 1 (TDP1): qHTS in cells in presence of CPT; note: nearly all actives have a fitted effect of over 55% in size
Conditions: chicken DT40 Tdp1-/-;hTDP1 cells + 20 nM CPT, ATP luminescence, 48 h; series mostly up to 46.2 µM; activity change, negative = growth inhibition: at the top concentration
Summary of the method: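 Cell growth measured by CellTiter-Glo luminescence after a minimum 48 h, 37 C compound exposure with 20 nM CPT in Tdp1-knockout DT40 cells stably expressing hTDP1, seeded 400/well; qHTS titration format.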
% is set by controls: 0 for no effect and ±100 for the full control effect; potency is the fitted concentration of half-maximal effect.

Compound | activity change, negative = growth inhibition | Potency
O=[N+]([O-])c1ccc(S(=O)(=O)N2CCN(c3nc(-c4ccccc4)nc4ccccc34)CC2)cc1 | 1.79% | 
CO/N=C(\C(=O)N[C@@H]1C(=O)N2C(C(=O)O)=C(C[N+]3(C)CCCC3)CS[C@H]12)c1csc(N)n1 |  | inactive
CC(=O)c1cc(C#N)c(N2CC(C)OC(C)C2)nc1C (configuration not stated) | 10.4% | 
Cc1cccc(N=Nc2c(C)[nH]n(-c3ccccc3)c2=O)c1 | 2.08% | 
COC(=O)c1ccc(/C=C2/C(=O)Oc3ccccc32)cc1 | 0.0303% | 
Cc1cccc(C)c1N1C(=O)CN(Cc2ccccc2)C1=S | -6.5% | 
O=C(Nc1cccc2c1CCCC2)c1ccc(F)cc1 | -20.1% | 
Cc1cc(C(=O)Nc2c(C)nn(Cc3ccccc3)c2C)on1 | 2.52% | 
Cc1cc(C)cc(C(=O)N2CCN=C2SCc2ccc([N+](=O)[O-])cc2)c1 | -20.2% | 
O=C(c1cc2ccccc2s1)N1CCN(c2ccccn2)CC1 | -10.5% | 
COc1ccc(C(=O)CN2C(=O)NC3(CCc4ccccc43)C2=O)c(OC)c1 (configuration not stated) | -14.2% | 
O=S1(=O)CCN(C2CCCCCCCCCCC2)CC1 |  | 20.6 µM (active)
O=C(OC12CC3CC(CC(C3)C1)C2)c1ccc(NCc2cc(O)ccc2O)cc1 |  | 2.06 µM (active)
C=C(C)CNC(=S)/N=c1\scc(C)n1CC |  | 18.4 µM (active)
COc1ccc(NC(=O)CS(=O)(=O)c2ccccc2)cc1 | 31.2% | 
CN(C)C(=O)c1nc2ccc(Cl)cn2c1CN1CCN(c2ncccn2)CC1 | -7.94% | 
CC1(C(=O)NCc2ccccc2)CSCC(=O)N1CCCn1ccnc1 (configuration not stated) | 15.7% | 
CC(C)(C)c1ccc(C(CC(=O)O)NS(=O)(=O)Cc2ccccc2)cc1 (configuration not stated) | -6.35% | 
O=C(CN1CCN(c2ncc(C(F)(F)F)cc2Cl)CC1)Nc1ccc2c(c1)OCO2 | -13.8% | 
O=C(/C=C/c1ccc([N+](=O)[O-])o1)NNC(=O)c1ccc(F)cc1 |  | 3.26 µM (active)
Cc1[nH]nc(-c2ccc(OCc3cnn(-c4ccccc4)c3)cc2O)c1Oc1ccc(Cl)cc1 |  | 18.4 µM (active)
COc1cc(C=O)ccc1Oc1nnnn1-c1ccccc1 | 13.2% | 
O=C1C(Sc2cccc(F)c2)=C[C@@]2(O)CC[C@@H](O)[C@]1(Sc1cccc(F)c1)[C@H]2O |  | 16.4 µM (active)
Cc1cccc(C(=O)Nc2ccc3c(c2)C(=O)N(CC(C)C)C3=O)c1 | -28.1% | 
COc1cc(Nc2nc(-c3ccc(OC)c(OC)c3)nc3ccccc23)cc(OC)c1 |  | 5.8 µM (active)
Cc1cccc(NC(=O)CSc2nnc(-c3ccco3)o2)c1 | 1.75% | 

Compound | activity change, negative = growth inhibition | Potency
Cc1ccc(S/C(=N\S(=O)(=O)c2ccc(Cl)cc2)c2ccccc2)cc1 |  | 14.6 µM (active)
COC(=O)COc1ccc2oc(=O)cc(C)c2c1 | 11.2% | 
CCOC(=O)C1=C(O)/C(=C/c2ccc(OCC(=O)Nc3ccc(C)cc3)cc2)N=C1C | -7.04% | 
O=C(C[C@H]1C/C=C\C[C@@H](NC(=O)OCC2c3ccccc3-c3ccccc32)C(=O)O[C@@H](c2ccccc2)CNC1=O)N[C@H](CO)Cc1ccccc1 |  | 10.3 µM (active)
CCn1c(SCC(=O)NCC2CCCO2)nc2ccccc21 (configuration not stated) | -0.0373% | 
O=C(O)Cc1ccc(NCc2ccccc2Cl)cc1 | -0.43% | 
CS(=O)(=O)N1CCCC(C(=O)Nc2ccccc2C(F)(F)F)C1 (configuration not stated) | 0.592% | 
O=C(Nc1nc2ccc(F)cc2s1)c1nc(SCc2ccccc2F)ncc1Cl | -22.7% | 
COc1cc(C(CCN2CCN(c3ccccc3)CC2)c2c(OC)cc(OC)c3ccc(=O)oc23)cc(OC)c1OC (configuration not stated) |  | 23.1 µM (active)
CC(N)(C(=O)O)c1ccc(-c2nn[nH]n2)cc1 (configuration not stated) | -21.6% | 
Nc1ccc(-n2nncc2-c2ccco2)cc1 | -18.1% | 
NS(=O)(=O)c1ccc(NC(=O)/C=C/c2ccccc2Cl)cc1 | -4.03% | 
CC(C)C(=O)NC(C)c1nnc2n1CCN(Cc1cccc3ncccc13)CC2 (configuration not stated) | 24.6% [at 9.04 µM] | 
Cc1cc(/C=C2\SC(=Nc3ccc(N4CCOCC4)cc3)N(C)C2=O)c(C)n1-c1cccnc1 | -7.74% | 
O=C(NCCN1CCOCC1)C1CCN(S(=O)(=O)c2ccccc2)CC1 | 13.8% | 
COCCCNC(=O)[C@H]1N2C(=O)c3ccccc3C2SC1(C)C (some centres not stated) | 7.26% | 
CCc1ccc(NC(=O)CC2C(=O)NCCN2C(=S)Nc2ccccc2)cc1 (configuration not stated) | -7.73% | 
[2H]C(CCOS(N)(=O)=O)c1ccccc1 (configuration not stated) | -11.5% | 
CN(Cc1ccco1)S(=O)(=O)c1nnc(NC(=O)c2ccccc2)s1 | -19.4% | 
Cc1ccccc1Nc1nc(N)nc(CSc2nnc3ccccn23)n1 | 0.37% | 
COc1ccc(C(=O)Nc2ncc3c(n2)-c2ccccc2CC3)cc1 | -21.1% | 
Cc1[nH]n(-c2ccc([N+](=O)[O-])cc2)c(=O)c1C=NCCN1CCN(C(=O)c2ccccc2F)CC1 |  | 9.2 µM (active)
OCC1(CCc2ccccc2)CCN(Cc2ccc3nsnc3c2)CC1 | -0.556% | 
CC(C)c1ccc(Cn2c(COc3ccccc3)nc3ccccc32)cc1 |  | 18.4 µM (active)
CCC(=O)c1ccc(OC(=O)/C=C/c2cc(OC)c(OC)c(OC)c2)cc1 | 2.38% | 
C=CCN1C(=O)c2ccc(C(=O)N3CCC(C(=O)OCC)CC3)cc2C1=O | 1.36% | 
